Compounds with a hit are over-represented: about 6.3% of the library has one in this group of screens.
TIM10 inh: inhibits growth of TIM10 yeast strain; S. cerevisiae TIM10 strain growth, BacTiter-Glo luminescence, 24 h; inhibition, % at 10 µM; actives 1.4% (n = 330,000); AID 463195;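 active means inhibition of 40% or more at the single tested concentration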;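 further: wild-type TIM10 isogenic control strain grown at permissive 25 °C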
tim23-1 inh: inhibits growth of tim23-1 mutant yeast. actives 1.3% (n = 330,000). S. cerevisiae tim23-1 growth, BacTiter-Glo luminescence, 24 h. AID 463212. inhibition, % at 20 µM;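 active means growth inhibition of the mutant yeast at or above 50%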;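 further: temperature-sensitive mutant grown at 25 °C; plate controls were DMSO-treated mutant yeast for no effect and medium wells lacking yeast for full effect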
tim10-1 inh: growth inhibitors of tim10-1 mutant yeast. actives 2.2% (n = 330,000). inhibition, % at 20 µM. S. cerevisiae tim10-1 ts strain growth, BacTiter-Glo, 24 h;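 active means inhibition of at least 40%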;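 further: mutant grown at 25 °C; 0% = DMSO wells with yeast and 100% = wells holding no yeast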
Mdm2 MdmX PPI: inhibitors of human Mdm2/MdmX interaction; actives 3% (n = 330,000); inhibition, % at 8 µM; SaOS-2 split-luciferase Mdm2/MdmX complementation, luminescence; O15151+Q00987;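 active means inhibition of at least 50% at 8 µM in the primary screen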
Target sequence (O15151 whole entry, looked up): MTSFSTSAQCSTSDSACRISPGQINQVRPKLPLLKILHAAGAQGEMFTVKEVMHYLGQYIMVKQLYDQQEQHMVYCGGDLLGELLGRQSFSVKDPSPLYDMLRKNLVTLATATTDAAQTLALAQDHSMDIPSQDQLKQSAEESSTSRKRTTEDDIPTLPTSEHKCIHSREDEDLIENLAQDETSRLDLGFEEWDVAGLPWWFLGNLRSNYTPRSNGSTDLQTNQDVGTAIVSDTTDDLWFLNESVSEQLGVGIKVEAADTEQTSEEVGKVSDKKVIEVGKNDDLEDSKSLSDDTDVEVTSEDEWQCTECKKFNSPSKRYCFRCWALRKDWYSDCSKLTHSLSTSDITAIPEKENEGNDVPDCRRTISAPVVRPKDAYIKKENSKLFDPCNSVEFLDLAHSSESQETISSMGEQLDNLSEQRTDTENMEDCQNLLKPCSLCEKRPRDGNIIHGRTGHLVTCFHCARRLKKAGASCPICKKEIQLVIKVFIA
Target sequence (Q00987 whole entry, looked up): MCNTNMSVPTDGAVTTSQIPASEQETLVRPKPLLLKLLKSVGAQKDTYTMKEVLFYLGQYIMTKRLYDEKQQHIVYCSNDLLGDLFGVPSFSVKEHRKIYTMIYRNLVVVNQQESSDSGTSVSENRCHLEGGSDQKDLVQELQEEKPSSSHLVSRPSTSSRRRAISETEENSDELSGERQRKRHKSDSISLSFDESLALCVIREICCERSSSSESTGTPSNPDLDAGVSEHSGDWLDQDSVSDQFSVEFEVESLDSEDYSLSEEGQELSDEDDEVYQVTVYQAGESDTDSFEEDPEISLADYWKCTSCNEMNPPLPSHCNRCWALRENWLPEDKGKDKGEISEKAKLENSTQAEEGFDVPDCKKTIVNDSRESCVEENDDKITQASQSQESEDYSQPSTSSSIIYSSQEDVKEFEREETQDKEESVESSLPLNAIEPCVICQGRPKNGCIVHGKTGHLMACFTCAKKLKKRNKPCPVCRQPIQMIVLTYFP
MPTP inh: permeability transition pore inhibition; inhibition, % at 10 µM; isolated mouse mitochondria, Ca2+ swelling absorbance, 30 min; actives 1.4% (n = 360,000);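 active means inhibition of 50% or more, scaled per plate between neutral and stimulator controls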;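 further: 0% = DMSO wells given calcium and 100% = 1 mM EGTA wells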
tim10-1 conf: tim10-1 yeast growth inhibition, confirmed. shares compounds with tim10-1 inh. S. cerevisiae tim10-1 ts strain growth, BacTiter-Glo, 24 h. inhibition, % at 20 µM. actives 56% (n = 7,400). AID 463213;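 active means inhibition of yeast growth at or above a set limit in either of two repeat tests at 20 µM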;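 further: tim10-1 mutant grown at permissive 25 °C to find synthetic lethal compounds; 0% = DMSO yeast wells and 100% = medium wells without yeast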
tim10 confirm: TIM10 yeast growth inhibition, confirmed | AID 463215 | actives 63% (n = 4,600) | inhibition, % at 10 µM | S. cerevisiae tim10 strain growth, BacTiter-Glo luminescence, 24 h | shares compounds with TIM10 inh;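 active means inhibition of yeast growth at or above a set limit in either of two replicates at 10 µM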;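 further: this counterscreen used the strain with wild-type TIM10; 0% = yeast with DMSO and 100% = medium wells lacking yeast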
tim23-1 conf: tim23-1 yeast growth inhibition, confirmed; shares compounds with tim23-1 inh; S. cerevisiae tim23-1 growth, BacTiter-Glo luminescence, 24 h; inhibition, % at 20 µM; actives 83% (n = 4,400); AID 463218;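 active means inhibition above about 39% in either of two replicate wells at 20 µM, limit read from the data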;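 further: temperature-sensitive tim23-1 mutant grown at 25 °C; 0% = DMSO wells with yeast and 100% = medium wells without yeast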
Mdm2 MdmX conf: human Mdm2/MdmX binding inhibition, confirmed. shares compounds with Mdm2 MdmX PPI. luminescent assay. inhibition, % at 8 µM. actives 55% (n = 10,000). AID 489028; in the data active means inhibition above about 40%
FLuc counter: full-length luciferase inhibition in Mdm2/MdmX counter-screen; actives 77% (n = 6,200); AID 504607; SaOS-2 full-length luciferase counterscreen, luminescence; inhibition, % at 8 µM; shares compounds with Mdm2 MdmX PPI;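 active means mean inhibition at 8 µM reaching about 37%, which flags the compound as non-specific, limit read from the data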;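 further: p53-null SaOS-2 cells with luciferase driven by a doxycycline-inducible promoter; compound on cells about two nights before reading with doxycycline added after day one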
* = called active by the depositor.

For COc1ccc(/C=C\C(=O)O[C@@H]2C(O)C(O[C@@H]3OC(C)[C@H](O[C@@H]4OCC(O[C@H]5O[C@H](CO)[C@@H](O)C(O)C5O)C(O)C4O)C(O)C3O)[C@H](OC(=O)[C@]34CCC(C)(C)C[C@@H]3C3=CCC5[C@@]6(C)CC(O)C(O[C@@H]7OC(CO)C(O)[C@H](O)[C@H]7O)[C@@](C)(C(=O)O)C6CC[C@@]5(C)[C@]3(CO)CC4)O[C@H]2C)cc1 (stereo partly specified) the results were TIM10 inh -12, tim23-1 inh 16, tim10-1 inh 48*, Mdm2 MdmX PPI 79*, MPTP inh 0, tim10-1 conf 38*, Mdm2 MdmX conf 59* and FLuc counter 17.
`CCc1cccc(N=c2c([N+](=O)[O-])nn(-c3ccc4c(c3)OCCO4)n2O)c1` gave TIM10 inh 57*, tim23-1 inh 47, tim10-1 inh 48*, Mdm2 MdmX PPI 73*, MPTP inh 3, tim10-1 conf 31*, tim10 confirm 42*, Mdm2 MdmX conf 77* and FLuc counter 62*.
COCCCNC(=O)C[C@@H]1C[C@@]2(C(=O)OC)CCCCC=C2N(CCC2=CCCCC2)C1=O was read as MPTP inh 0.
For Cc1cccc(C(=O)O/N=C(\N)Cc2ccc([N+](=O)[O-])cc2)c1 the results were TIM10 inh 87*, tim23-1 inh 81*, tim10-1 inh 40*, Mdm2 MdmX PPI 89*, MPTP inh -5, tim10-1 conf 58*, tim10 confirm 91*, tim23-1 conf 91*, Mdm2 MdmX conf 56* and FLuc counter 54*.
`CCn1c(C)nc2cc(-c3nc4n(n3)Cc3ccccc3-4)ccc21` gave TIM10 inh 54*, tim23-1 inh 65*, tim10-1 inh 60*, Mdm2 MdmX PPI 92*, MPTP inh -3, tim10-1 conf 51*, tim10 confirm 49*, tim23-1 conf 68*, Mdm2 MdmX conf 99* and FLuc counter 51*.
COc1ccc(C(=O)O/N=C(\N)c2ccc(Cl)cc2)cc1 was read as TIM10 inh 31, tim23-1 inh 38, tim10-1 inh 44*, Mdm2 MdmX PPI 100*, MPTP inh -1, tim10-1 conf 46*, Mdm2 MdmX conf 34 and FLuc counter 163*.
Screening CCOC(=O)C1=C(c2ccccc2)O/C(=C(/C#N)C(F)(F)F)S1 returned TIM10 inh 40, tim23-1 inh 44, tim10-1 inh 47*, Mdm2 MdmX PPI 101*, tim10-1 conf 39*, Mdm2 MdmX conf 99* and FLuc counter 0.
Screening CN(Cc1ccccc1)c1ncnc2ccc(Br)cc12 returned TIM10 inh 31, tim23-1 inh 44, tim10-1 inh 42*, Mdm2 MdmX PPI 57*, MPTP inh 12, tim10-1 conf 11, Mdm2 MdmX conf 49* and FLuc counter 39*.
For CC(=O)n1cc(N(C(=O)CCl)c2ccc(Cl)cc2)c2ccccc21 the results were TIM10 inh 34, tim23-1 inh 64*, tim10-1 inh 48*, Mdm2 MdmX PPI 99*, MPTP inh 1, tim10-1 conf 46*, tim23-1 conf 41*, Mdm2 MdmX conf 100* and FLuc counter 8.
Screening N/C(=N\OC(=O)N1CCOCC1)c1ccc(Br)cc1 returned TIM10 inh 50*, tim23-1 inh 37, tim10-1 inh 60*, Mdm2 MdmX PPI 100*, MPTP inh 1, tim10-1 conf 61*, tim10 confirm 41*, Mdm2 MdmX conf 59* and FLuc counter 134*.
For Cc1ccc(C(=O)O/N=C(\N)c2ccccn2)c(C)c1 the results were TIM10 inh 39, tim23-1 inh 47, tim10-1 inh 54*, Mdm2 MdmX PPI 99*, MPTP inh -1, tim10-1 conf 63*, Mdm2 MdmX conf 98* and FLuc counter 51*.

Compound activity from PubChem.
